# The list is not random: actives were taken first. Their share in the collection is about 1.4%.
# PKM2 act: qHTS Assay for Activators of Human Muscle isoform 2 Pyruvate Kinase; Pyruvate kinase PKM (Homo sapiens), P14618; purified PKM2, Kinase-Glo ATP luminescence, activation; response scale: 0% is enzyme alone, no compound; Potency, µM (top dose mostly 57.5 µM), usual class: activators; 260,000 compounds, 0.34% hits; AID 1631, 2009; further: nearly all actives have a fitted effect of over 55% in size
# Target sequence (P14618 whole entry, looked up, canonical isoform): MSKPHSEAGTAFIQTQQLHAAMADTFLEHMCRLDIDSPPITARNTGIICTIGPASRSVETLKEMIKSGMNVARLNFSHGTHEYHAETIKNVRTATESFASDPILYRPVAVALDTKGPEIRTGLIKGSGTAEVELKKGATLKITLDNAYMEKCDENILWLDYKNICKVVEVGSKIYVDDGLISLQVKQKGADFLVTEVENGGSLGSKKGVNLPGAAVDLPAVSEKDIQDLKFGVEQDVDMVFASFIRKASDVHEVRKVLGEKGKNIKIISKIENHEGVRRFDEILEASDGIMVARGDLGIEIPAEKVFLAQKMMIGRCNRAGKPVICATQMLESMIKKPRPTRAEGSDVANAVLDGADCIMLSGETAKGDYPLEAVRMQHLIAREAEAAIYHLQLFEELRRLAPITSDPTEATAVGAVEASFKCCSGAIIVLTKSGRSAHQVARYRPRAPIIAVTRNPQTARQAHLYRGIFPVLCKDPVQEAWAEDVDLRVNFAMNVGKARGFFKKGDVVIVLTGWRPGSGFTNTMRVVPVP
#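 ATP formation by purified human PK-M2, quantified via coupled luciferase luminescence after 1 h at room temperature with 0.1 mM ADP and 0.5 mM PEP final.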
# rTrxR1 inhibitor: qHTS Assay for Inhibitors of Mammalian Selenoprotein Thioredoxin Reductase 1 (TrxR1): qHTS. recombinant rTrxR1, NADPH fluorescence consumption, selenite substrate. Thioredoxin reductase 1, cytoplasmic (Rattus norvegicus), O89049. 390,000 compounds, 1% hits. Potency, µM (titrated, usually from 114 µM), usual class: inhibitors. AID 588453, 2011; further: nearly all actives have a fitted effect of over 65% in size
#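 Rat TrxR1 (90 nM in the dispensed reagent) was pre-reduced with 400 uM NADPH for 5 min at room temperature, then incubated with compound for 15 min. After 400 uM selenite was added, NADPH fluorescence (Ex 340/Em 450 nm) was followed for 8 min.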
# IDH1 R132H inh: qHTS for Inhibitors of mutant isocitrate dehydrogenase 1 (IDH1): qHTS | IDH1-R132H enzyme, NADPH consumption, diaphorase/resazurin fluorescence | Isocitrate dehydrogenase [NADP] cytoplasmic (Homo sapiens), O75874 | Potency, µM (highest dose often 76.6 µM), most hits filed as inhibitors | 390,000 compounds, 0.093% hits; further: nearly all actives have a fitted effect of over 65% in size
#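 IDH1-R132H (0.5 ug/mL) preincubated 30 min with compound, then NADPH (0.016 mM) and alpha-KG (2 mM) added; 80 min at RT, pH 7.5. Remaining NADPH coupled via diaphorase/resazurin to fluorescence (540/590 nm); concentration-response curves normalized to no-enzyme control.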
# TrxR1 substrate: qHTS Assay for Substrates of Mammalian Selenoprotein Thioredoxin Reductase 1 (TrxR1): qHTS; purified TrxR1 substrate turnover, NADPH consumption readout; 390,000 compounds, 0.01% hits; Potency, µM (doses to about 114 µM); Thioredoxin reductase 1, cytoplasmic (Rattus norvegicus), O89049; further: nearly all actives have a fitted effect of over 50% in size
#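 Rat TrxR1, dispensed at 90 nM, was prereduced with 400 uM NADPH (final) for 5 min at ~22 deg C, then incubated with compound 15 min before 400 uM selenite. A first-read NADPH fluorescence drop versus no-compound background flagged substrates.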
# LDHA inh: qHTS assay for inhibitors of human lactate dehydrogenase; L-lactate dehydrogenase A chain (Homo sapiens), P00338; 480,000 compounds, 0.15% hits; purified LDHA, NADH/diaphorase-resazurin fluorescence; active compounds read low; activity change, % (values are at about 110 or 230 µM); AID 1347041, 2019; in the data active means activity change below about -30%; inconclusive means mostly about -25% to -30%
#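 Enzyme activity of human lactate dehydrogenase 5 (2 nM; 0.06 mM NADH, 0.2 mM pyruvate, 5 min, RT) is measured via a resazurin/diaphorase fluorescence readout of residual NADH.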
# GLS inh: qHTS for Inhibitors of Glutaminase (GLS). Potency, µM (top dose mostly 45.5 µM), hits mostly inhibitors. GLS enzymatic activity, qHTS titration. 410,000 compounds, 0.21% hits
#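 Glutamate formation by hKGA was monitored fluorometrically using coupled glutamate oxidase, HRP and Amplex Red. Substrate was added as 1 mM L-glutamine solution; incubation was 30 min at RT after an initial read.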
# A number is an active result; . = inactive; ? = inconclusive; / = no result shown; [ ] = another dose, or the depositor's remark. Unless noted, the call rests on the fitted dose curve; in most records, active means well fitted curve in the direction sought with a large enough effect; inconclusive means small, poorly fitted or top-dose-only effect, or another doubt; inactive means no such curve, though single readings can be large; an effect the other way counts as inactive or inconclusive.
SMILES,PKM2 act,rTrxR1 inhibitor,IDH1 R132H inh,TrxR1 substrate,LDHA inh,GLS inh
Cc1ccc(CN(C)C(=O)c2ccc3c(c2)NC(=O)CS3)o1,?,17.8µM,.,.,.,.
CN1c2cccc3cccc(c23)N(C)C1(C)C,.,.,.,.,.,?
Cn1c(=O)n(Cc2ccccc2)c(=O)c2c1nc1n2CCN1Cc1ccco1,.,.,.,.,.,?
COc1ccc2cc(C(=O)OC(C)C(N)=O)c(C)nc2c1 (stereo not given),/,/,/,/,-31.9,/
O=c1c2ccccc2sn1-c1ccc(S(=O)(=O)N2CCCCC2)cc1,/,.,.,.,.,.
O/N=c1/oc2cc3occ(-c4ccc(F)cc4)c3cc2c2c1CCC2,/,/,/,/,.,/
O=C1NCCCc2c1oc1cc(Br)c(O)c(Br)c21,.,.,.,.,.,.
O=C1CNC(=O)/C1=C/c1ccc(O)cc1,.,20µM,.,?,.,.
O=C(/C=C/c1ccc([N+](=O)[O-])cc1)Oc1ccc(/C=N/NC(=O)c2ccncc2)cc1,/,35µM,.,.,.,.
Nc1nnnn1/N=C/c1cc(Br)ccc1O,/,.,.,.,-47,.
Cc1ccc(Cl)cc1-n1c(CCC(=O)O)ccc1-c1cccs1,/,.,.,.,.,.
C=CCOc1ccc(C(=O)Nc2ccccc2-c2ccccc2)cc1,/,/,/,/,.,/
CC(C)c1cccc(C(C)C)c1NC(=O)C1CC=CCC1 (stereo not given),/,/,/,/,-31.8,/
O=CC(O)C1OC(=O)C(O)C1O (stereo not given),/,.,.,.,.,11µM
O=C(NCCSC1CCCC1)c1cccs1,/,/,/,/,.,/
O=C(CSc1nc2nc(-c3cccs3)cc(C(F)(F)F)c2c(=O)[nH]1)C(F)(F)F,/,35µM,.,.,.,.
CCN(CC)C(=O)c1ccc(S(=O)(=O)Cc2ccc(C)cc2)c([N+](=O)[O-])c1,/,31.6µM,.,.,.,.
COc1ccc(C(=O)C(CN2CCCC2)c2ccccc2)cc1 (stereo not given),.,.,.,.,.,.
CC(S(=O)(=O)c1ccccc1)S(=O)(=O)c1ccccc1,/,/,.,/,.,.
Oc1c(Br)cc(Br)cc1/C=N/c1nccs1,/,35.5µM,.,.,.,.
O=C1CC(=O)N(Cc2ccco2)C(=O)N1,.,?,.,.,?,10µM
COc1cccc(NC(=O)CCN2C(=O)c3ccccc3Sc3ncccc32)c1,.,71µM,.,.,.,.
COCCN1C(=O)C(=O)/C(=C(/O)c2ccc(OC)c(C)c2)C1c1ccc(Cl)cc1Cl (stereo not given),/,/,/,/,.,/
COc1ccc(/C=C2\CCn3c2nc2cc(C(=O)O)ccc2c3=O)cc1O,.,?,.,.,.,6.31µM
CCOC(=O)N1CCN(c2cc(NCCO)c([N+](=O)[O-])c3nonc23)CC1,.,.,.,.,.,.
SMILES,PKM2 act,rTrxR1 inhibitor,IDH1 R132H inh,TrxR1 substrate,LDHA inh,GLS inh
C=C(C)CN1CCN(c2nc3c(c(=O)[nH]c(=O)n3C)n2Cc2cccc3ccccc23)CC1,/,/,/,/,.,/
Cc1ccc2nc(NC(=O)Cn3c(=O)oc4ccccc43)sc2c1,/,/,/,/,.,/
CN1CCN(CCNC(=O)Cc2ccc(C(F)(F)F)cc2)CC1,/,/,/,/,.,/
NS(=O)(=O)c1ccc(NC(=O)Cn2ncc3c2-c2ccccc2OC3)cc1,.,.,.,.,-34,.
NC(=O)NC(=O)CSCc1ccccc1,/,/,/,/,.,/
CCOC(=O)c1sc(N2C(=O)C(O)=C(C(=O)c3ccco3)C2c2ccco2)nc1C (stereo not given),.,32µM,.,.,.,.
N#CC1=C(N)C(C#N)(C#N)C2(C(=O)Nc3ccccc32)C2CCCC=C12 (stereo not given),.,56.2µM,.,.,.,.
CCOC(=O)c1c(NC(C)=O)sc2c1CCN(Cc1ccccc1)C2,.,.,.,.,.,.
N#Cc1ccc(/C=C/C(=O)c2cccnc2)cc1,.,22µM,.,.,.,.
O=C1S/C(=C\c2ccc(N3CCOCC3)o2)C(=O)N1c1ccccc1,.,4µM,.,.,.,?
O=C(CNC(=O)c1ccco1)OCC(=O)c1ccc2c(c1)CCCC2,.,79µM,.,.,.,.
Cc1cccc(/C=C(/C(=O)N(C)Cc2ccccc2)c2cccs2)c1,/,/,/,/,.,/
O=[N+]([O-])c1cc(S(=O)(=O)NCCN2CCOCC2)ccc1Sc1nnnn1-c1ccccc1,.,20µM,.,.,.,.
CCCN(C(=O)c1cc2c(Cl)nc3ccccc3c2s1)c1cccc(C)c1,/,.,.,.,.,.
COc1ccc(NC(=O)c2[nH]c(C)c(C(C)=O)c2C)cc1Cl,.,.,.,.,.,.
O=C(O)C(Cl)C12CC3CC(C1)CC(C(Cl)C(=O)O)(C3)C2 (stereo not given),/,/,/,/,.,/
COC(=O)C1=C(O)/C(=C\c2cc(C)n(-c3ccccc3F)c2C)N=C1C,.,16µM,.,.,.,.
Cc1ccc(CN(C)C(=O)c2cccc(S(=O)(=O)N3CCc4ccccc4C3)c2)o1,/,39.8µM,.,.,.,.
O=S(=O)(CC(CN1CCCC1)N1CCCC1)c1ccc2ccccc2c1 (stereo not given),.,8.9µM,.,.,.,.
Oc1c(C(Nc2ccccn2)c2cccnc2)cc(Cl)c2cccnc12 (stereo not given),.,13µM,.,.,.,.
O=C(CCS(=O)(=O)c1nc(-c2cccs2)cc(C(F)(F)F)n1)Nc1ccc(Br)cc1,/,.,.,.[2.29 µM],.,.
Cc1ccc(S(=O)(=O)c2nc(-c3ccccc3)oc2N(C)C)cc1,/,/,/,/,.,/
CCOc1ccccc1Nc1nnc(-c2cc3cc(OC)ccc3oc2=O)s1,/,.,.,.,.,.
N#CC(C#N)=Cc1ccc(OC(=O)c2ccccn2)cc1,.,12.6µM,.,.,.,.
Cc1ccc(/C(C#N)=C\c2ccc(N3CCOCC3)o2)cc1,2.82µM,2.24µM,.,.,.,?
COc1ccc2c(c1O)-c1ccccc1CCN(C)C2,.,.,.,.,.,.
O=C(NNc1ccccc1[N+](=O)[O-])Nc1ccc(Cl)c(Cl)c1,.,.,.,.,.,?
CC(C)c1ccccc1NC(=O)CCc1ncc(-c2ccccc2)o1,/,/,/,/,.,/
O=C(CCN1CCC(c2ccccc2)C1)c1ccccc1 (stereo not given),.,?,.,.[2.29 µM],.,.

# Bioassay records deposited in PubChem BioAssay by National Center for Advancing Translational Sciences (NCATS).
